A selection follows.
aSyn 5UTR act – Activators via SNCA 5'UTR binding, MLPCN. alpha-synuclein 5'UTR reporter, activators screen. activity score, % (tested at 7.5 µM), hits read low. 7.1% of 300,000 active. AID 1814; in the data active = activity score below about -60%
Numbers without * were called inactive.

SMILES	aSyn 5UTR act
Cc1c(C(=O)NCc2ccc3c(c2)OCO3)oc2ccc(S(=O)(=O)N3CCCCCC3)cc12	60.3
COc1cc(/C=N/Nc2ccccn2)ccc1O	-90.7*
COc1ccc(CCC(=O)Nc2sccc2C#N)cc1	-156.0*
Cc1c(C(=O)Nc2cccc([N+](=O)[O-])c2)csc1-c1ccccc1	-130.3*
Clc1ccc(-c2cn3c(n2)CCC3)cc1	-192.2*
Cc1ccc(C(=O)Cn2c(-c3ccccc3)noc2=O)cc1	-99.8*
O=C(Nc1ccc(F)cc1F)Nc1csc2ccccc12	-66.7*
Clc1ccccc1CSc1ncn(-c2ccccc2)n1	-185.3*
COc1cccc(NC(=O)C2Cc3ccccc3CN2C(=O)c2ccco2)c1 (stereo unspecified)	-94.1*
CC12COC3(C(=O)Nc4ccc5ccccc5c4)CC1CCC32C (stereo unspecified)	-144.5*
Clc1ccc2c(c1)C1OCCC1C(c1ccco1)N2 (stereo unspecified)	-125.2*
Cc1cccc2cc(C#N)c(SCc3nnc(-c4ccccc4[N+](=O)[O-])o3)nc12	-87.2*
CCOC(=O)C1(Cc2cccc(Cl)c2)CCCN(C(=O)c2ccnn2C)C1 (stereo unspecified)	-84.8*
COc1ccc(/C=C/C(=O)NC(=S)N2CCN(c3ccccc3OC)CC2)cc1	-160.0*
Cc1nc2ccc(C(=O)Nc3ccccc3Cl)cc2s1	-235.3*
C=CCN1N=C(/C=C/c2ccc(C)cc2)CCC1=O	-88.6*
Cc1cc(C(=O)N/N=C/c2cc(Br)ccc2OC(=O)c2ccccc2Cl)n[nH]1	58.3
Cc1ccc(/C(N)=N/OC(=O)Cc2cccs2)cc1	-168.5*
Cc1ccc(C(=O)N=c2sccn2C)cc1S(=O)(=O)N1CCOCC1	-160.1*
CC(C)n1cnc2cc(NCc3nc4ccccc4n3C)ccc21	-115.1*
CCn1c(C(=O)OC)cc2c1ccn2-c1ccc(F)cc1	-157.1*
Cc1cccc(Nc2nc(-c3ccc(F)cc3)cs2)n1	-136.9*
O=C(Nc1n[nH]c(=S)s1)c1ccc2ccccc2c1	-115.2*
Fc1ccc(-c2csc(-c3ccccn3)n2)cc1F	-112.3*
O=C(CCc1ccccc1)Nc1ccc(F)cc1F	-67.8*
SMILES	aSyn 5UTR act
COC(=O)CCN1CCc2cc(N=Nc3ccc([N+](=O)[O-])cc3)ccc21	-95.7*
CCOC(=O)c1c(C)oc2c1C(=O)c1ccccc1C2=O	-133.7*
Cc1ccc(CNC(=O)Nc2cccs2)cc1	-115.4*
Cc1ccc(NC(=O)/C=C/c2ccc3c(c2)OCO3)nc1	-109.2*
CC(C)CNC(=O)c1cc(-c2ccc(Cl)c(Cl)c2)on1	-117.8*
CNc1nnc(CSc2nc3ccccc3s2)s1	-87.8*
CC(C)NCC(O)Cn1c2c(c3ccccc31)CCc1c-2cnn1-c1ccccc1 (stereo unspecified)	107.8
Cc1c(NC(=O)/C(C#N)=C/c2ccc(-c3ccccc3Cl)o2)c(=O)n(-c2ccccc2)n1C	56.0
COc1cc(SC)ccc1C(=O)Nc1ncc(Cl)cc1Cl	-90.8*
COC(=O)c1ccc(OCc2cc(=O)n3ccsc3n2)cc1	-133.9*
CCCc1ccc(-c2cc(C(=O)N/N=C/c3ccc([N+](=O)[O-])o3)c3ccccc3n2)cc1	-74.7*
COc1cccc(COc2cc3ccccc3nc2C)c1	-95.8*
CC1CC1c1ccc(/C=C(\C#N)C(=O)Nc2ccccc2Cl)o1 (stereo unspecified)	-191.9*
O=C(NC(=S)Nc1ccccc1[N+](=O)[O-])c1ccccc1Cl	-94.2*
Cc1ccc(S(=O)(=O)Cc2ccc(C(=O)N3CCN(c4cccc(C)c4C)CC3)o2)cc1	88.5
Cc1cccc(OCCOC(=O)c2c(-c3ccccc3)noc2C)c1	-96.7*
Cc1ccccc1C(=O)N/N=C/c1ccccn1	-79.6*
COc1cc([C@@H]2c3cc4c(cc3[C@@H](NC3CCN(Cc5ccccc5)CC3)[C@H]3COC(=O)[C@H]23)OCO4)cc(OC)c1O	103.2
CCCCCCC(=O)c1c(C)[nH]c(C(=O)OCC)c1C	-113.5*
Cc1ccc(CNC(=O)Nc2ccccc2)cc1	-186.9*
O=C(C1=C[C@@H](c2csc3ccccc23)C[C@@H](OCc2ccc(CO)cc2)O1)N1CCN(Cc2ccc3c(c2)OCO3)CC1	68.8
Cc1cc(/C=C(\C#N)C(=O)NCc2ccco2)c(C)n1-c1cccnc1	-100.0*
Cc1ccc(NC(=O)OCCNC(=O)OC(C)C)cc1	-72.8*
COc1ccc(NC(=S)Nc2ccc3snnc3c2)cc1	-107.5*
COc1ccc(-c2cc(C(=O)Nc3cccc(C(C)=O)c3)no2)cc1	-76.1*
SMILES	aSyn 5UTR act
O=[N+]([O-])c1cccc2ccc(/C=C/c3ccc(C(F)(F)F)cc3)nc12	-94.0*
c1ccc2oc(-c3ccc4nc[nH]c4c3)nc2c1	-135.1*
COCCN(C(=O)c1ccco1)c1nnc(-c2ccc(F)cc2)s1	-91.9*
Cc1nnsc1S(=O)c1ccc(Br)cc1 (stereo unspecified)	-148.3*
N/C(=N\c1nc2ccccc2o1)NC(=O)c1ccc(Cl)cc1	-86.9*
C=CCNC(=O)C1CCN(c2nc(C)cc(-c3ccccc3)n2)CC1	-96.6*
CCc1ccc(C(=O)N/N=C/c2cccc3ccccc23)nc1	-125.5*
COc1ccc(C(=O)Nc2ccccc2C(=O)N/N=C/c2cccc3ccccc23)cc1	-169.1*
COc1ccc(/C=C2/SC(=S)N(CCC(=O)O)C2=O)cc1	97.5
C/C(=N\NC(=S)Nc1ccccc1)C1Cc2ccccc2C(=O)O1 (stereo unspecified)	-154.4*
CC(=O)c1ccc(NC(=O)CSc2nc(N3CCOCC3)nc(N3CCOCC3)n2)cc1	-72.7*
CC(=O)Oc1ccc2c(=O)c(-c3ccccc3)coc2c1	-145.8*
CC(C)Oc1ccc(C(=O)Nc2ccc(C(F)(F)F)n(C)c2=O)cc1	-82.0*
Nc1c(C(=O)Nc2cccc(Cl)c2Cl)sc2nc(-c3cccnc3)ccc12	-61.9*
S=C(NN=C1C2CC3CC(C2)CC1C3)Nc1ccccc1	-70.0*
O=C(c1ccccc1)n1c(=S)nc2ccccn21	-123.9*
CSC1CCCCC1(O)CSc1nc2c(cc1C#N)CCCC2 (stereo unspecified)	56.5
C=CCc1ccc(OCCn2nnc3ccccc32)c(OC)c1	-248.1*
COc1cc(C)c(C(=O)CC(=O)c2c(C)cc(OC)cc2C)c(C)c1	72.2
Cc1ccc(/C=N/NC(=O)NC2CCCCC2)o1	-65.5*
Cn1c(CN2CCCC2)nc2cc(NC(=O)c3ccc(Cl)cc3)ccc21	-62.8*
Cc1cc(C)cc(NS(=O)(=O)c2ccc(-c3cnc(C4CC4)o3)cc2)c1	93.4
Nc1ccc(O)c2c(=O)cc(-c3ccccc3Cl)oc12	-100.3*
O=C(Nc1nnc(CC2=CCCCC2)s1)Nc1ccccc1F	-80.9*
Cn1nnnc1SCc1nnc(-c2ccc(Cl)cc2)o1	-75.1*
SMILES	aSyn 5UTR act
COc1ncccc1-c1nnn(-c2ccc(F)cc2)n1	-97.0*
CC(=O)COc1ccc2c(c1C)O/C(=C\c1ccco1)C2=O	-212.7*
Cc1csc(NC(=O)CSc2nsc(SCC(=O)Nc3nc(C)cs3)c2C#N)n1	-209.8*
CCOC(=O)c1sc(NC(=O)CCc2ccccc2)nc1C	-145.8*
C#CC[N+](C)(C)CCCCCCCCCC	75.3
O=C(Nc1ccc(-c2noc(CCc3ccccc3)n2)cc1)c1ccco1	-115.1*
COc1ccccc1C1=NN(C(=S)Nc2ccccc2)C(c2ccco2)C1 (stereo unspecified)	-154.1*
Cc1cc(C)c2nc(N3CCCC(C(=O)NCCCN4CCOCC4)C3)sc2c1 (stereo unspecified)	-77.5*
COc1cc(/C=N/Nc2nc3ccccc3s2)ccc1OC(=O)c1ccccc1F	-387.1*

Screening results deposited in PubChem BioAssay by Broad Institute.
